In the library only some 7.5% were active in any assay of this set; here they are far more common.
FLuc counter: qHTS profiling assay for firefly luciferase inhibitor/activator using purifed enzyme and Km concentrations of substrates (counterscreen for miR-21 project) | hit rate 6.9% among 360,000 | Luciferin 4-monooxygenase (Photinus pyralis), P08659 | purified FLuc, Km substrates, luminescence inhibition | AID 588342, 2011 | Potency, µM (titrated, usually from 57.5 µM), usual class: inhibitors; further: nearly all actives have a fitted effect of over 55% in size
Target sequence (P08659 whole entry, looked up): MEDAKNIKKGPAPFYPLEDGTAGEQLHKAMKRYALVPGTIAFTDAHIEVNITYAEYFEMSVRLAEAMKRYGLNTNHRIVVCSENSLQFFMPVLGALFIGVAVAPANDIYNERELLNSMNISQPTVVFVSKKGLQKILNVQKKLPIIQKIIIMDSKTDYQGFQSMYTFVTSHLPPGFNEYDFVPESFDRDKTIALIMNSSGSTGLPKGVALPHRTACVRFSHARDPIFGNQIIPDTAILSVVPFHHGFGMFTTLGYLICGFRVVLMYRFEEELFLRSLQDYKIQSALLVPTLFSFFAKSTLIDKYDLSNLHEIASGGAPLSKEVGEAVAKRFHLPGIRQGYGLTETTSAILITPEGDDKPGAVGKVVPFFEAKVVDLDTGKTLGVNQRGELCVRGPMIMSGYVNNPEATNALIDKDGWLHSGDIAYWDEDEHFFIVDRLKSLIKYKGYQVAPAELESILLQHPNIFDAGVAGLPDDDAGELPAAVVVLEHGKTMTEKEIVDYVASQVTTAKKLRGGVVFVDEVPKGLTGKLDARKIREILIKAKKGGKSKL
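Purified P. pyralis luciferase, 10 nM final, with Km-level 10 uM D-luciferin and 10 uM ATP in 50 mM Tris acetate pH 7.5, 10 mM Mg acetate, 0.01% Tween-20, 0.05% BSA; 6-point qHTS titration about 60 µM downward; luminescence read.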
KinaseGlo FLuc: Counterscreen for Luciferase (Kinase-Glo TM) Inhibition; hit rate 0.28% among 200,000; Potency, µM (top dose mostly 38.3 µM), actives largely listed as inhibitors; Kinase-Glo luciferase, ATP luminescence, 8 min; AID 1379, 2008; further: nearly all actives have a fitted effect of over 60% in size
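Recombinant Kinase-Glo luciferase, 10 uM ATP (linear range), luciferin; imidazole pH 7.2 / KCl / MgCl2 / Tween / BSA buffer; 8 min RT; luminescence.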
ELG1 genotoxic: qHTS screen for small molecules that induce genotoxicity in human embryonic kidney (HEK293T) cells expressing luciferase-tagged ELG1 | HEK293T ELG1-luciferase reporter, luminescence, 16 h | Potency, µM (highest dose often 46 µM), hits mostly activators | hit rate 1.3% among 330,000 | AID 504466, 2011; further: nearly all actives have a fitted effect of over 60% in size
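Luminescence read-out: rising ELG1-luciferase signal, reflecting elevated ELG1 protein under genetic stress, flags genotoxic compounds. Cells were treated for 16 hr at 37 °C before ONE-Glo detection.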
SMN2 splice up: qHTS Assay for Enhancers of SMN2 Splice Variant Expression; Potency, µM (titrated, usually from 46.1 µM), usual class: activators; hit rate 2.8% among 210,000; HEK293 SMN2-luciferase splicing reporter, luminescence, 30-36 h; AID 1458, 2008; further: nearly all actives have a fitted effect of over 55% in size
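qHTS luciferase splicing reporter: luminescence rises when SMN2 exon 7 is included in transfected HEK293 cells. Compound exposure lasted 30-36 h at 37C, with 4.5 mM final sodium butyrate as control, followed by a ONE-Glo read.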
Rab9 prom act: qHTS Assay for Rab9 Promoter Activators | Huh7 Rab9 promoter-luciferase reporter, luminescence, 24 h | Potency, µM (series often up to 9.22 µM), most hits filed as activators | hit rate 2.8% among 320,000; further: nearly all actives have a fitted effect of over 60% in size
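Rab9 promoter-driven luciferase in stably transfected Huh7 cells; 1500 cells/well rested 2 h, exposed to compound in DMSO for 24 h at 37 °C, 5% CO2. Luminescence read 10 min after adding luciferase reagent at ambient temperature.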
NPC1 promoter act: qHTS Assay for NPC1 Promoter Activators | Huh7 NPC1 promoter luciferase reporter, 24 h | Potency, µM (series often up to 9.22 µM), usual class: activators | hit rate 2.4% among 320,000; further: nearly all actives have a fitted effect of over 60% in size
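Cells: Huh7 expressing luciferase under the NPC1 promoter, 1500/well. Seeded 2 h, compound added, incubated 24 h at 37 °C. Luciferase reagent, 10 min ambient, then luminescence.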
Hits are given with their value; . = inactive; ? = inconclusive; / = no result shown; ! = repeats disagree; [ ] = dose if it differs, or a comment. The call rests on the fitted dose curve; in most records, active means well fitted curve in the direction sought with a large enough effect; inconclusive means small, poorly fitted or top-dose-only effect, or another doubt; inactive means no such curve, though single readings can be large; an effect the other way counts as inactive or inconclusive.

SMILES | FLuc counter | KinaseGlo FLuc | ELG1 genotoxic | SMN2 splice up | Rab9 prom act | NPC1 promoter act
O=C(Nc1cccc(-c2nn[nH]n2)c1)c1csc2c1CCCC2 | 10.7µM | / | . | / | . | .
Cc1ccc2c(c1)N(C(=O)Nc1cccc(C)c1C)CCO2 | . | / | / | / | / | /
Cc1nc2cc(NC(=O)Nc3nccs3)ccc2n1C | 4.26µM | ? | 2.59µM | 14.1µM | 1.41µM | 1.41µM
O=C(/C=C/c1ccc(O)cc1)c1ccccc1 | 2.7µM | / | ? | / | ? | .
CCOC(=O)C1C(=O)C=C(Nc2ccccc2F)CC1c1ccccc1 (stereo not given) | 17µM | . | . | ? | ? | ?
CC(C)(C)NC(=O)c1cc(-c2ccc3c(c2)OCO3)nc2ccccc12 | 17µM | / | . | / | . | .
Cc1cc(/C=C2\Cc3ccccc3C2=O)c(C)n1-c1ccccc1 | 0.19µM | . | 1.16µM | 4.47µM | . | .
COc1cc(SC)ccc1C(=O)NCCOc1c(C)cc(C)cc1C | . | / | . | / | . | .
COc1c(C)cc(Br)cc1C(=O)Nc1ccc(N2CCN(S(C)(=O)=O)CC2)cc1 | . | . | . | . | .[1.84 µM] | .
Cc1cc(N2CCCCC2)nc2ccc(NC(=O)/C=C/c3ccccc3OC(C)C)cc12 | . | / | / | . | / | /
CC(=O)N1CCc2cc(CNS(=O)(=O)c3ccc(Cl)s3)ccc21 | . | / | / | / | / | /
O=C(COc1ccccc1)NCC(=O)NC1=NCCS1 | . | . | . | . | . | .
COc1cccc2[nH]c3ccccc3c(=O)c12 | 16.9µM | / | . | / | . | .
COc1ccc(-c2cc3nc(C)cc(C)n3n2)cc1 | 7.6µM | . | ? | 10µM | 3.5µM | 3.2µM
O=C(NC1CCCC1)c1cc(-c2ccccc2Cl)on1 | 5.4µM | / | ? | / | 2.5µM | 1.6µM
Cc1csc2nc(-c3cccc(NC(=O)c4ccccc4F)c3)cn12 | 6.7µM | / | / | / | / | /
O=C(Nc1ccc2c(c1)CCC2)Nc1ccccc1Cl | 1.5µM | / | 2.3µM | / | 1.8µM | 1.4µM
COc1ccc(N2CC(NC(=O)c3ccc4c(c3)OCO4)CC2=O)cc1OC (stereo not given) | . | / | / | / | / | /
S=C(Nc1ccccn1)Nc1ccccc1Cl | . | . | . | / | ? | .
O=C(Oc1ccccc1-c1csnn1)c1cccs1 | . | . | . | . | . | .
O=C(c1ccc2ccccc2c1)N1CCCC1 | . | / | . | / | . | .
O=C(NC(=S)N1CCCc2ccccc21)c1ccc(Cl)cc1 | 6.75µM | . | . | ? | . | .
Cc1nc2ccc(NC(=O)CCC3CCCC3)cc2s1 | 12µM | / | ? | / | ? | ?
O=C(NCCCc1ccccc1)c1ccc(F)cc1 | 24µM | / | ? | / | 1.8µM | ?
CCCOc1ccc(C2CC(=O)Nc3c2c(=O)n(C)c(=O)n3C)cc1OC (stereo not given) | . | / | / | . | / | /
SMILES | FLuc counter | KinaseGlo FLuc | ELG1 genotoxic | SMN2 splice up | Rab9 prom act | NPC1 promoter act
Cc1c2cnn(-c3ccccc3)c(=O)c2c(C)n1CC(=O)Nc1ccccc1Br | . | / | / | . | / | /
Cc1ccccc1C(=O)Nc1ccc(N2CCCC2)cc1 | 9.5µM | ? | . | / | ? | ?
O=C(Nc1ccc2c(c1)OCO2)c1ccc(Br)o1 | 24µM | . | 18µM | 11µM | 2.8µM | 2.5µM
Cc1ccn2cc(-c3cccc(NC(=O)CCC(=O)O)c3)nc2c1 | 0.85µM | / | . | / | . | .
CCSc1nnc(NC(=O)c2cc3c(s2)CCCC3)s1 | ? | . | . | ? | 1.58µM | 2.51µM
CC(=O)Nc1ccc(SCC(=O)c2cc(C)n(-c3ccccc3)c2C)cc1 | 5.4µM | . | ? | . | 3.5µM | ?
O=C(NCCc1ccccc1)c1ccc(NCC2CCCO2)c([N+](=O)[O-])c1 (stereo not given) | ? | . | ? | 10µM | ? | ?
